Our source for the Potency and activity, negative = inhibition values is PubChem BioAssay AID504332 (National Center for Advancing Translational Sciences (NCATS), 2011).

Hit rate of the full screen: of about 350,000 compounds, about 31,000 (8.9%) were called active. Roughly 15% stayed inconclusive and do not appear here. The entries come from a sample that favours actives as a whole. A call without a number means that no potency is given here. Some structures have more than one record in an assay (separate samples or runs), and their calls can disagree. Values without a mark were called inactive. The call rests on the fitted dose curve; in most records, active means well fitted inhibition curve with a large enough effect; inconclusive means small, poorly fitted or top-dose-only effect; inactive means no such curve, though single readings can be large or run the other way.
Potency means the concentration at half of the fitted maximal effect.

In the test the target is Histone-lysine N-methyltransferase EHMT2 (Homo sapiens) (UniProt Q96KQ7). Briefly: qHTS Assay for Inhibitors of Histone Lysine Methyltransferase G9a. Further: nearly all actives have a fitted effect of over 75% in size. The settings on record: G9a H3K9 monomethylation, AlphaScreen, 2 h; series mostly up to 59 µM. A digest of the protocol: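 G9a (20 nM) preincubated 15 min RT with compounds, then 500 nM biotinylated H3K9 peptide and 20 uM SAM added; 2 h RT reaction. Monomethyl-H3K9 product detected by AlphaScreen with anti-H3K9me1 antibody, streptavidin donor and anti-rabbit IgG acceptor beads.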
Sequence of Histone-lysine N-methyltransferase EHMT2 (Homo sapiens) (Q96KQ7 913-1193 limits assumed): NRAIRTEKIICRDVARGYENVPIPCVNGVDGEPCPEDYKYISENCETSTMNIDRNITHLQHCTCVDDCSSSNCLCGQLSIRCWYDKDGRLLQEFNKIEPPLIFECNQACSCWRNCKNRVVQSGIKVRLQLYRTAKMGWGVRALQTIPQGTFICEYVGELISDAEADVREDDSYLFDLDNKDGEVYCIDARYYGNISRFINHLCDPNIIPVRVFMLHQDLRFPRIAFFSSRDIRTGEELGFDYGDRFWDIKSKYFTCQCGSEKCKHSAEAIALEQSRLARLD
A general note: qHTS replaces the single test concentration by a dilution series.
Take `O=S(=O)(NCCc1ccncc1)c1ccccc1`: the Potency entry was “inactive”.

As for `FC(F)(F)c1cccc(Nc2ncnc3ccccc23)c1`, the activity, negative = inhibition is 8.16% [at 12.7 µM].

`O=C(COc1ccc(Cl)cc1)Nc1ccccc1OCc1cc(=O)n2ccccc2n1`: the Potency entry was “inactive”.

Turning to `COc1ccc(CNc2nc(-c3ccc(Cl)cc3)cc(C(F)(F)F)n2)cc1`, the Potency result is “inactive”.

In the case of `Cc1ccc(-n2ccc(=O)c(C(=O)O)n2)cc1`, the Potency entry is “inactive”.

Take `CC(C)CC(=O)N1CCC(O)(CS(=O)(=O)Cc2ccccc2)CC1`: the activity, negative = inhibition was 11.5% [at 102 µM].

In the case of `COc1cccc(C(=O)Nc2ccc(N3CCCC3)cc2)c1`, the Potency was 4.47 µM (active).

In the case of `COc1ccc(NS(=O)(=O)c2cccc(C(=O)NCCc3ccc(S(N)(=O)=O)cc3)c2)cc1`, the activity, negative = inhibition is 9.68% [at 12.7 µM].

With `O=C(CN1CCN(c2ccccn2)CC1)Nc1ccc(Br)cc1`, the Potency entry was “inactive”.

As for `COc1ccc(-c2nc(S(=O)(=O)c3ccccc3)c(N3CCCCC3)o2)cc1`, the Potency result is “inactive”.

On to `Cc1nn(C(C)C(=O)NCCC2=CCCCC2)c(=O)c2nn(-c3ccccc3)c(C)c12` (configuration not stated), for which the Potency entry was “inactive”.

On to `COc1ccc(CCN(C)C(=O)C2CCCN(Cc3ccc(OC)c(OC)c3)C2)cc1OC` (configuration not stated), for which the Potency is 5.01 µM (active) and the activity, negative = inhibition is -16.1% [at 0.501 µM].

With `O=C1CSC2(C(=O)N(Cc3ccccc3)c3ccccc32)N1c1cccc(F)c1` (configuration not stated), the Potency result is “inactive”.

Consider `O=C1CN(C(=O)COC(=O)C2CC(=O)N(Cc3ccco3)C2)c2ccccc2N1` (configuration not stated), for which the Potency is 50.1 µM (active).

On to `COc1ccc(N2CCN(S(=O)(=O)c3cc4c5c(c3)C(C)C(=O)N5CCC4)CC2)cc1` (configuration not stated), for which the Potency was 44.7 µM (active).

Turning to `COc1ccc(OC)c(CCNC(=O)c2nn(C)c3c2CS(=O)(=O)c2ccccc2-3)c1`, the Potency entry is “inactive”.

For `CCc1nc(N2CCN(c3nc(C)cc(C)n3)CC2)c2oc3ccccc3c2n1`, the activity, negative = inhibition is 2.59% [at 2.33 µM].

As to `Cc1cn(C)c(CC(=O)NCc2ccc(Cl)cc2)c1C(=O)O`, the Potency entry is “inactive”.

`CC1(C)Oc2ccc3ccc(=O)oc3c2/C(=C/NCCO)C1=O`: the Potency was 35.5 µM (active).

On to `O=C(O)CCCN1C(=O)c2ccccc2Sc2ncccc21`, for which the Potency is 50.1 µM (active).

Regarding `O=C(CSc1ncnc2sccc12)N1CCN(C(=O)c2cccs2)CC1`, the activity, negative = inhibition is 14% [at 12.7 µM].

Consider `CCS(=O)(=O)c1cc([N+](=O)[O-])c(Sc2ccccc2N)s1`, for which the Potency was 1.12 µM (active).

`CCc1ccc(Nc2n[n+](-c3ccccc3)c(-c3cccc(Cl)c3Cl)s2)cc1`: the activity, negative = inhibition was 10.7% [at 2.33 µM].

Regarding `CCOC(=O)c1ccc(NC(=O)Cn2c(=O)cc(C)c3c(C)nn(-c4cccc(F)c4)c32)cc1`, the Potency entry was “inactive”.

Take `CCOC(=O)c1ccc(NC(=O)C2CCN(S(=O)(=O)c3ccc4c(c3)CCCC(=O)N4)CC2)cc1`: the Potency result is “inactive”.

In the case of `Cc1ccccc1-c1nc2scc(CCNC(=O)C(=O)Nc3ccc(F)cc3F)n2n1`, the Potency result was “inactive”.

For the compound `Oc1ccc(N2CCN(C(=S)NCc3ccccc3)CC2)cc1`, the Potency was 10 µM (active).

For the compound `CCOc1cc(-c2noc(CCC(=O)N3CCOCC3)n2)ccc1OC`, the Potency result was “inactive”.

Take `Cc1ccc(CSc2oc(-c3cccs3)nc2S(=O)(=O)c2ccc(C)cc2)cc1`: the Potency entry is “inactive”.

On to `CCOc1ccc(S(=O)(=O)NCCC(=O)N2CCCCCCC2)cc1`, for which the activity, negative = inhibition was -25.4% [at 102 µM].

Turning to `CCOC(=O)c1cc2c(=O)n3ccccc3nc2n(Cc2ccco2)c1=NC(=O)c1ccc(F)cc1`, the Potency result was “inactive”.

Turning to `CCc1ccccc1NS(=O)(=O)c1ccc2nc(-c3ccccc3)[nH]c2c1`, the Potency entry was “inactive”.

For `COc1ccccc1CNC(=O)C1CCN(S(=O)(=O)c2ccc3c(c2)CC(C)N3C(=O)C2CC2)CC1` (configuration not stated), the Potency entry was “inactive”.

As to `CCNC(=S)N(CCN(CC)CC)Cc1cc2cc3c(cc2[nH]c1=O)OCO3`, the Potency entry was “inactive”.

As for `CCn1c2c(c(=O)n3ncc(C(=O)N4CCN(c5ccccc5)CC4)c13)CN(Cc1ccc(OC)cc1)CC2`, the Potency entry was “inactive”.

For `CC(=O)N(c1ccc2oc(=O)sc2c1)S(=O)(=O)c1ccc(C)cc1`, the Potency is 25.1 µM (active).

For the compound `CCCCOc1ccc(C(C)(O)CCN2CCOCC2)cc1` (configuration not stated), the Potency entry was “inactive”.

For the compound `O=C(NCC12CC3CC(CC(C3)C1)C2)c1cc2nc(-c3ccccc3)cc(C(F)(F)F)n2n1`, the Potency result was “inactive”.

For `CCOc1ccc(S(=O)(=O)N2CCC(C(=O)OCc3ccc(OC)cc3)CC2)cc1`, the Potency result was “inactive”.

Turning to `COC(=O)c1ccc(C)c(NC(=O)C2CC(=O)N(C3CCCC(C)C3C)C2)c1` (configuration not stated), the Potency entry was “inactive”.

Take `CCn1cc(C(=O)NCc2ccccc2)c(=O)c2cc(S(=O)(=O)N3CCCCC3)ccc21`: the Potency entry is “inactive”.

`COc1ccc(NC(=O)CCCc2nnc3n(CCC(C)C)c(=O)c4sccc4n23)c(OC)c1`: the Potency result was “inactive”.

Turning to `Cc1noc(/C=C/c2ccco2)c1S(=O)(=O)N1CCC(C(=O)Nc2ccc(Cl)cn2)CC1`, the Potency entry is “inactive”.

With `COc1ccc(CSc2nc(N3CCOCC3)c3c(c2C#N)CC(C)(C)OC3)cc1`, the Potency result was “inactive”.

On to `CCOC(=O)c1c(C)[nH]c(C)c1S(=O)(=O)N1CCCC(C(=O)NCc2ccccc2Cl)C1` (configuration not stated), for which the Potency result was “inactive”.

For the compound `O=C(N/N=C/c1ccc2c(c1)OCO2)c1ccc(Cn2cc([N+](=O)[O-])cn2)o1`, the Potency result is “inactive”.

Consider `COC(=O)c1cc(S(=O)(=O)NCC2CCN(Cc3ccc(Cl)cc3)CC2)cn1C`, for which the Potency result was “inactive”.

For the compound `CC(C)(CCl)C(=O)Nc1ccc(Sc2ccc(F)cc2)cc1`, the activity, negative = inhibition was -58.2% [at 2.33 µM].

On to `CC1CCc2c(sc3nc4n(c(=O)c23)CCS4)C1` (configuration not stated), for which the Potency is 50.1 µM (active).

Turning to `COc1ccc(-c2nc(SCC(=O)N3CCCC3)n[nH]2)cc1`, the Potency entry was “inactive”.

Consider `CC(C)[C@@H]1COC(c2cccc(C3=N[C@H](C(C)C)CO3)c2)=N1`, for which the Potency result is “inactive”.

Regarding `CCOc1cccc(NC(=O)C2CCCN(S(=O)(=O)c3ccc(OC)cc3)C2)c1` (configuration not stated), the Potency result is “inactive”.

As for `Cc1ccc2nc(-c3ccc(O)cc3)c(Nc3ccc4c(c3)OCO4)n2c1`, the Potency was 3.55 µM (active).

For `CN1CCN(CCC(=O)N/N=C/C=C2\N(C)c3ccccc3C2(C)C)CC1`, the Potency was 31.6 µM (active).

With `CC12CCC(=O)N1C(C(=O)Nc1ccc(F)c(F)c1F)CS2` (configuration not stated), the activity, negative = inhibition was 13.3% [at 12.7 µM].

Take `CC(C)Cn1c(CCC(=O)O)ccc1-c1cccs1`: the Potency was 17.8 µM (active).

On to `CN(CC(=O)Nc1ccc(Cl)c(C(F)(F)F)c1)C(=O)CCC(=O)c1ccccc1`, for which the Potency entry was “inactive”.

`CCCn1c(=N)c(C(=O)NCc2ccccc2)cc2c(=O)n3cccc(C)c3nc21`: the Potency result was “inactive”.

As for `CCOc1ccc(NC(=O)CN2CCN(CC(=O)Nc3ccc(OC)cc3)CC2)cc1`, the Potency result was “inactive”.

As for `CCN1/C(=C\c2ccc3ccccc3[n+]2CC)Sc2cc(C)ccc21`, the Potency was 22.4 µM (active).

Consider `Fc1cc(F)c2nc(Nc3nc4c(F)cccc4s3)sc2c1`, for which the Potency entry is “inactive”.

For the compound `Brc1ccccc1C1Nc2cccc3cccc(c23)N1`, the Potency is 44.7 µM (active).

Regarding `O=C(Cc1c(O)c2ccccc2[nH]c1=O)NCc1ccccc1`, the Potency result was “inactive”.

Consider `CN1CCN(C2(CNC(=O)COc3ccc(C(C)(C)C)cc3)CCCCC2)CC1`, for which the Potency result was “inactive”.

With `CC(C(=O)N1CCN(c2ccccc2F)CC1)c1ccc([N+](=O)[O-])cc1` (configuration not stated), the activity, negative = inhibition was 13.1% [at 0.501 µM].

`N#CC1=C(N)Oc2n[nH]c(CSc3ccccc3)c2C12C(=O)Nc1ccccc12` (configuration not stated): the Potency entry was “inactive”.

Consider `COc1ccc(S(=O)(=O)c2cn(C)c3cc(N4CCCCC4)c(F)cc3c2=O)cc1`, for which the Potency result was “inactive”.

Consider `C#CCOCCOCCOCCNc1nc(N2CCN(C(=O)[C@H](CCCCN)n3cc(CCC(=O)O)nn3)CC2)nc(N2CCN(C(=O)[C@H](CCCCN)n3cc(CC(C)O)nn3)CC2)n1` (some centres not stated), for which the activity, negative = inhibition was -23.5% [at 2.33 µM].

As to `O=C(CCN1C(=O)C2CCCCC2C1=O)Nc1ccc(OC(F)F)cc1` (configuration not stated), the Potency result is “inactive”.

On to `S=c1ccc2ccccc2[nH]1`, for which the Potency was 4.47 µM (active).

As to `Cc1sc2c(c1C)c(=O)n(-c1ccccc1)c(=O)n2CC(=O)NCC1CCCO1` (configuration not stated), the Potency result is “inactive”.

Regarding `CC(NC(=O)c1cc(Sc2ccc(F)cc2F)nc2ccccc12)c1ccccc1` (configuration not stated), the Potency result is “inactive”.

On to `O=C1/C(=C\c2cccnc2)CN(Cc2ccccc2)C/C1=C\c1cccnc1`, for which the Potency entry was “inactive”.

Consider `C/C(=N\Nc1ncc(Cl)cc1Cl)c1ccc(S(=O)(=O)NCc2ccco2)cc1`, for which the Potency result was “inactive”.

As for `O=C(NCc1ccc2c(c1)OCO2)c1c(O)nc2sccn2c1=O`, the Potency entry was “inactive”.

Turning to `CCCCn1c(N)c(N(CCOC)C(=O)c2cccc(OCc3ccccc3)c2)c(=O)[nH]c1=O`, the Potency entry is “inactive”.

Take `O=C(OCCN=C1NS(=O)(=O)c2ccccc21)c1cccc([N+](=O)[O-])c1`: the activity, negative = inhibition was 27.8% [at 102 µM].

On to `CCOC(=O)N1CCN(CC(=O)n2c(C)c(C)c3ccccc32)CC1`, for which the Potency was 12.6 µM (active).

Regarding `COc1cc(OC)c(C(=O)Nc2ccc(N(C)C)cc2)cc1OC`, the Potency was 4.47 µM (active).

`COCCCn1c(SCC(=O)Nc2ccccc2)nnc1-c1ccncc1`: the Potency result was “inactive”.

On to `COc1ccc(C(=O)Nc2cc(C)ccc2NC(=O)COc2ccccc2)cc1`, for which the Potency result was “inactive”.

Turning to `Cc1cccc(OCc2ccc(C(=O)Nc3ccc(F)cc3)cc2)c1`, the Potency result was “inactive”.

On to `Cc1ccccc1-c1cc(C(=O)NCc2cccs2)n(CC2CC(c3cccnc3)=NO2)n1` (configuration not stated), for which the activity, negative = inhibition is -0.783% [at 0.501 µM].

On to `CCOC(=O)N1CCN(Cc2nc3ccc([N+](=O)[O-])cc3c(=O)n2-c2cccc(OC)c2)CC1`, for which the Potency was 39.8 µM (active).

Take `COC(=O)c1sc(NC(=O)COC(=O)C2CCC2)c(C(=O)OC)c1C`: the Potency entry was “inactive”.

As for `COc1ccc(NC(=O)CSc2nc3ccccc3[nH]2)cc1`, the Potency result was “inactive”.

With `Cc1ccc(N2C(=O)S/C(=C/c3cn(C)c4ccccc34)C2=O)cc1`, the Potency result is “inactive”.

In the case of `CCOC(=O)c1c(C)oc2ccc(OCC(=O)N(CC)CC)cc12`, the Potency entry was “inactive”.

As to `O=C(NC1CCCCC1)N1CCc2[nH]c3ccccc3c2C1`, the Potency entry was “inactive”.

For `COCC1CCN(C(=O)c2ccc3oc(Cc4ccccc4)nc3c2)C1` (configuration not stated), the Potency result was “inactive”.

In the case of `Cc1ccccc1-c1nc(SCC(=O)N(C)c2ccccc2)c2c(=O)n(C)c(=O)n(C)c2n1`, the Potency entry was “inactive”.

Regarding `Cc1ccc(C)c(N2CCN(C(=O)CCCCCn3c(=S)[nH]c4ccc(N5CCOCC5)cc4c3=O)CC2)c1`, the Potency entry is “inactive”.

As for `COc1ccc(C2CC(c3cccs3)=NN2c2ccccc2)cc1` (configuration not stated), the Potency entry is “inactive”.

Consider `O=C1CCCC2=C1C(c1cccs1)CC(=O)N2c1ccc(F)cc1` (configuration not stated), for which the Potency entry is “inactive”.

Consider `COCCNc1ncnc2c1c(-c1ccccc1)cn2-c1ccc(C)c(Cl)c1`, for which the Potency entry is “inactive”.

Turning to `Cc1cc(C)cc(NC(=O)Cn2c(=O)c3ccccc3n3nncc23)c1`, the Potency result is “inactive”.
